# Screens as filed in PubChem BioAssay.
# A selection: hits, their analogues and other compounds. The true share with any hit is near 7.4%.
# ELG1 genotox: induces genotoxicity in HEK293T cells with luciferase-tagged ELG1; HEK293T ELG1-luciferase reporter, luminescence, 16 h; Potency, µM (series often up to 46 µM), without a hit: at the top dose activity change, positive = activation, most hits filed as activators; 1.3% of 330,000 active; AID 504466; also: % of control where 0% means no effect; nearly all actives have a fitted effect of over 60% in size
#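 Luminescence read-out: rising ELG1-luciferase signal, reflecting elevated ELG1 protein under genetic stress, flags genotoxic compounds. Cells were treated for 16 hr at 37 °C before ONE-Glo detection.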
# Rab9 prom act: Rab9 promoter activation | Huh7 Rab9 promoter-luciferase reporter, luminescence, 24 h | 2.8% of 320,000 active | Potency, µM (highest dose often 9.22 µM), inactives show top-dose activation, negative = inhibition, usual class: activators | AID 485297; also: % of control where 0% means no effect; nearly all actives have a fitted effect of over 60% in size
#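 Luminescence from Amplite-detected luciferase (10 minutes, ambient) reports Rab9 promoter activation. Before that, stable Rab9-luciferase Huh7 cells (1500/well, reduced-serum OP-MEM I plus 10% FBS) were exposed to compound for 24 hours at 37C.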
# NPC1 promoter act: NPC1 promoter activation; Huh7 NPC1 promoter luciferase reporter, 24 h; Potency, µM (series often up to 9.22 µM), inactives show top-dose activation, usual class: activators; 2.4% of 320,000 active; AID 485313; also: % of control where 0% means no effect; nearly all actives have a fitted effect of over 60% in size
#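 Compounds in DMSO were transferred onto Huh7 NPC1-luciferase reporter cells pre-incubated 2 h; after 24 h at 37 °C, Amplite reagent was dispensed and luminescence recorded 10 min later.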
# SMN2 splice enh: increases expression of the SMN2 splice variant; AID 1458; 2.8% of 210,000 active; Potency, µM (doses to about 46.1 µM), inactives show at the highest dose activity change, positive = activation, hits mostly activators; HEK293 SMN2-luciferase splicing reporter, luminescence, 30-36 h; also: % of control where 0% means no effect; nearly all actives have a fitted effect of over 55% in size
#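 qHTS luciferase splicing reporter: luminescence rises when SMN2 exon 7 is included in transfected HEK293 cells. Compound exposure lasted 30-36 h at 37C, with 4.5 mM final sodium butyrate as control, followed by a ONE-Glo read.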
# FLuc counter: firefly luciferase modulation, counter-screen for miR-21 project; AID 588342; purified FLuc, Km substrates, luminescence inhibition; 6.9% of 360,000 active; Potency, µM (series often up to 57.5 µM), for inactives: at the highest dose activity change, negative = inhibition, most hits filed as inhibitors;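 also: plate controls were vehicle for no effect and reference inhibitor for full effect; nearly all actives have a fitted effect of over 55% in size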
# Target sequence (P08659 whole entry, looked up): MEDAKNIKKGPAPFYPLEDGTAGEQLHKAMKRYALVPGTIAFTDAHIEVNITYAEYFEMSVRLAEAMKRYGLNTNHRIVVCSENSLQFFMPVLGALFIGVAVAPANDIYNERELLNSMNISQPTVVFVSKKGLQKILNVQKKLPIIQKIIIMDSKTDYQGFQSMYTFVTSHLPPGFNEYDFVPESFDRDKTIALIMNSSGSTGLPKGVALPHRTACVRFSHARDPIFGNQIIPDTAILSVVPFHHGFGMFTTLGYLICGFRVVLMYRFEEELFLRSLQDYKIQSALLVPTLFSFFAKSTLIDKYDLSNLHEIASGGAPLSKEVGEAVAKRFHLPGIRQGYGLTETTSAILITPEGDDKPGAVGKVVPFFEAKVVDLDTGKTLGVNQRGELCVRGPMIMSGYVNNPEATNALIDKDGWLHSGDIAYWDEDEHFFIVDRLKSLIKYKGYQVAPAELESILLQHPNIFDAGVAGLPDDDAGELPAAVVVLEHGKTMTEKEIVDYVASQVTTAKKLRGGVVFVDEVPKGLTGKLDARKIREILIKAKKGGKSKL
#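 Biochemical qHTS of compounds, final roughly 60 µM downward over six points, against 10 nM purified firefly luciferase using Km concentrations of substrates (10 uM D-luciferin, 10 uM ATP) in Tris acetate pH 7.5 buffer; luminescence output.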
# An asterisk follows results filed as active; ? = inconclusive; nt = no result given; [ ] = remark or other dose. Calls follow the shape of the dose curve; as a rule, active = well fitted curve in the direction sought with a large enough effect; inconclusive = small, poorly fitted or top-dose-only effect, or another doubt; inactive = no such curve, though single readings can be large; an effect the other way counts as inactive or inconclusive. Potency is read from the fitted curve at half-maximal effect.
SMILES,ELG1 genotox,Rab9 prom act,NPC1 promoter act,SMN2 splice enh,FLuc counter
O=c1nccc(N/N=C/c2ccccc2O)[nH]1,6%,-5%,-18%,nt,?
Clc1ccc(Cn2ccc(C3CC3)n2)cc1,14%,-29%,8%,nt,?
CNc1sc(C(=O)c2ccccc2F)c(N)c1-c1nc2ccccc2s1,?,4.5µM*,4µM*,?,8.5µM*
CC1(C)CC(=O)C(C(c2ccncc2)C2C(=O)CC(C)(C)CC2=O)C(=O)C1,0%,-2%,2%,-3%,2%
O=C1/C(=C/c2ccco2)Cc2ccccc21,?,0%,-2%,-1%,13µM*
Cn1nc(C(=O)Nc2nc3ccccc3[nH]2)c2ccccc2c1=O,4%,?,13%,14%,-17%
O=Cc1c[nH]c2cccc(OCc3ccccc3)c12,11%,30%,17%,nt,11µM*
Cc1cc(C(=O)CSc2nn(-c3ccccc3)c(=S)s2)c(C)n1Cc1ccco1,-3%,11%,1%,-16%,-11%
CC(C)CC(=O)Nc1ccc2oc(-c3cccnc3)nc2c1,?,?,?,?,13µM*
COc1ccc(C(=O)c2ccccc2O)c(O)c1,5%,2%,-1%,2%,1%
COc1ccc(-c2cc(C(=O)OCC(=O)N3CCOCC3)c3ccccc3n2)cc1,1%,nt,nt,nt,nt
CCn1c2ccccc2c2c3ncc4cccn4c3ccc21,12%,?,3.2µM*,nt,3µM*
CCCC(=O)N1CCCC(c2nc(-c3cccc(OC)c3)no2)C1 (stereo not drawn),?,1.4µM*,3.5µM*,11µM*,9.5µM*
Cc1ccc(NC(=S)NC(=O)C2CCC2)cc1C,?,4µM*,1.4µM*,nt,9.5µM*
COc1cccc(NC(=O)c2cc3ccccc3o/c2=N\O)c1,0.41µM*,0.71µM*,0.79µM*,nt,0.54µM*
COc1ccccc1/C=N/N(C(C)=O)c1nc(-c2ccc(F)cc2)cs1,?,6.3µM*,?,?,0%
CC1CCc2c(sc3nnn(CCCCOc4ccc(Cl)cc4)c(=O)c23)C1 (stereo not drawn),nt,nt,nt,15%,4%
Cc1ccc2nc(SCC(=O)Nc3nnc(SCC(N)=O)s3)[nH]c2c1,0%,-1%,-1%,-1%,17µM*
COc1ccc(C(=O)NC(=O)Nc2ncccc2C)cc1,?,3.5µM*,?,?,17µM*
COc1cc2c(cc1OC)C(c1ccc(-c3ccc(Cl)cc3Cl)o1)=NCC2,-13%,-4%,-8%,-20%,15µM*
CCCCCn1c(-c2ccco2)nc2nc3ccccc3nc21,-26%,2%,-2%,8%,?
O=C(NCc1cccs1)c1cc(C2CC2)on1,23µM*,?,23%,24%,?
COc1ccc(-n2c(=O)c3c4c(sc3n(Cc3ccc(C(C)(C)C)cc3)c2=O)CCC4)c(OC)c1,nt,nt,nt,?,1%
Cn1c(=O)cc(SCC(=O)N2CCN(c3ccccc3F)CC2)c2cc(Cl)ccc21,nt,nt,nt,-5%,5%
COc1cccc(/C=N/n2cnc3cc(C)c(C)cc32)c1OC,16%,20%,?,nt,12µM*
SMILES,ELG1 genotox,Rab9 prom act,NPC1 promoter act,SMN2 splice enh,FLuc counter
CC1=NN(c2ccc(S(=O)(=O)O)cc2)C(=O)/C1=C\c1ccc(Cl)cc1,nt,nt,nt,-1%[9.22 µM],nt
O=C(NCCC1=CCCCC1)c1ccc2c(c1)N(Cc1ccc(Cl)cc1)C(=O)c1ccccc1S2(=O)=O,nt,nt,nt,29%,-1%
C=C(C)CN(CC)C(=O)CCc1nnc(CCCc2ccccc2)o1,?,3.2µM*,3.5µM*,nt,12µM*
COc1ccc(CCNC(=O)c2sc3nc4n(c(=O)c3c2C)CCCC4)cc1OC,nt,nt,nt,nt,-4%
Cc1cc(=O)oc(C)c1C(=O)OCC(=O)c1ccc(Br)cc1,-1%,12%,1%,-18%,9.5µM*
CS(=O)(=O)C1=NSC2=NC(=O)/C(=C\c3ccc(OC(=O)c4ccco4)c(Br)c3)C(=N)N21,3%,2%,-1%,nt,13µM*
Cn1c(SCC(=O)NCC2CCCO2)ncc(C(=O)Nc2ccccc2)c1=O (stereo not drawn),?,2%,0%,nt,?
N#Cc1c(NC(=O)CSC2=NCCS2)sc2c1CCCC2,-5%,-1%,1%,-24%,-18%
COC(=O)c1sc(NC(=O)COc2ccc(C)cc2)nc1C,6%,11%,-1%,6%,17µM*
CCC(=O)OC1=CN(Cc2ccccc2)S(=O)(=O)c2ccccc21,nt,nt,nt,nt,-15%
COc1ccc(C(=O)Nc2cc(C(=O)O)cc(C(=O)O)c2)cc1Cl,-4%,-9%,-6%,3%,-1%
Cc1cc(C2=NNC(=NC3CC3)SC2)c(C)n1-c1c(C)n(C)n(-c2ccccc2)c1=O,-3%,-12%,6%,-4%,-6%
O=C(O)c1ccncc1.O=C(O)c1ccncc1.[Cl][Pt]([Cl])([Cl])[Cl],nt,nt,nt,-8%[9.22 µM],nt
CCOC(=O)N1CCN(C(=O)CN(c2cc(C)ccc2OC)S(=O)(=O)c2ccc(C)cc2)CC1,nt,nt,nt,7%,-2%
CCCC12CN3CC(CCC)(CN(C1)C3c1c[nH]c3ccccc13)C2=O (stereo not drawn),nt,nt,nt,nt,0%
CCOC(=O)C1CCCN(c2nc3c(S(=O)(=O)c4ccc(CC)cc4)nnn3c3ccsc23)C1 (stereo not drawn),nt,nt,nt,nt,-9%
O=C/C(=C\Nc1ccccn1)c1nc2ccccc2o1,1%,5%,13%,25%,13µM*
COc1ccc(-c2nn(-c3ccccc3)cc2CO)cc1,?,?,3%,-44%,?
O=[N+]([O-])c1ccc(/C=N/NC2=NS(=O)(=O)c3ccccc32)cc1,3%,-1%,-5%,8%,15µM*
COc1ccccc1-c1cc2nc(C)c(CCC(=O)Nc3ccc(Br)c(C)c3)c(C)n2n1,nt,nt,nt,-3%,-19%
COn1c(-c2ccc(Cl)cc2)nc2ccc(Cl)cc21,10%,?,30%,13%,9.5µM*
O=C(O)c1ccc(N/N=C/c2ccc(C(F)(F)F)cc2)cc1,0.1µM*,?,-16%,-55%,0.21µM*
COc1ccc(N=Cc2nc(-c3ccccc3)oc2OC(C)=O)cc1,0%,2%,2%,nt,-10%
COc1ccc(C(=O)Nc2cnc(NC(=O)c3cccs3)cc2C)cc1,?,?,?,nt,17µM*
O=C(O)c1cc(N/N=C/C(Cl)=C/c2ccccc2)ccc1Cl,?,?,?,0.89µM*,0.11µM*
Cc1nc2nc(-c3cccnc3)[nH]n2c(=O)c1Cc1ccccc1,11%,12%,-2%,15%,?
